Our source for the Potency, outcome and max activation values is PubChem BioAssay (Tox21).

Assay [1] in a line: qHTS assay to identify small molecule agonists of the estrogen receptor alpha (ER-alpha) signaling pathway in the presence of an antagonist - cell viability counter screen (AID 1259386).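 Also: series mostly up to about 92 µM; cells exposed to compounds for 22 h at 37 °C before the viability read; nearly all actives have a fitted effect of over 30% in size.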 The procedure, abridged:
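Steps: 5-day stripped-FBS culture; seed and incubate 24hr; add ICI-182,780 (10.0nM final); pin 15-point compound titration; incubate 22hr at 37C; add CellTiter-Fluor at 21hr; read fluorescence.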
On the technique in general: qHTS replaces the single test concentration by a dilution series.

The target in assay [2] is Progesterone receptor (Homo sapiens) (UniProt P06401). In words: qHTS assay to identify small molecule agonists of the progesterone receptor (PR) signaling pathway (AID 1346784; calls by dose curve; also: nearly all actives have a fitted effect of over 30% in size). The procedure, abridged: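 Compounds were tested for PR agonism in HEK 293T cells bearing a beta-lactamase gene under UAS control. Treatment lasted 16 hr at 37C; signal came from fluorescence of a FRET substrate.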
Sequence of Progesterone receptor (Homo sapiens) (P06401 whole entry, looked up): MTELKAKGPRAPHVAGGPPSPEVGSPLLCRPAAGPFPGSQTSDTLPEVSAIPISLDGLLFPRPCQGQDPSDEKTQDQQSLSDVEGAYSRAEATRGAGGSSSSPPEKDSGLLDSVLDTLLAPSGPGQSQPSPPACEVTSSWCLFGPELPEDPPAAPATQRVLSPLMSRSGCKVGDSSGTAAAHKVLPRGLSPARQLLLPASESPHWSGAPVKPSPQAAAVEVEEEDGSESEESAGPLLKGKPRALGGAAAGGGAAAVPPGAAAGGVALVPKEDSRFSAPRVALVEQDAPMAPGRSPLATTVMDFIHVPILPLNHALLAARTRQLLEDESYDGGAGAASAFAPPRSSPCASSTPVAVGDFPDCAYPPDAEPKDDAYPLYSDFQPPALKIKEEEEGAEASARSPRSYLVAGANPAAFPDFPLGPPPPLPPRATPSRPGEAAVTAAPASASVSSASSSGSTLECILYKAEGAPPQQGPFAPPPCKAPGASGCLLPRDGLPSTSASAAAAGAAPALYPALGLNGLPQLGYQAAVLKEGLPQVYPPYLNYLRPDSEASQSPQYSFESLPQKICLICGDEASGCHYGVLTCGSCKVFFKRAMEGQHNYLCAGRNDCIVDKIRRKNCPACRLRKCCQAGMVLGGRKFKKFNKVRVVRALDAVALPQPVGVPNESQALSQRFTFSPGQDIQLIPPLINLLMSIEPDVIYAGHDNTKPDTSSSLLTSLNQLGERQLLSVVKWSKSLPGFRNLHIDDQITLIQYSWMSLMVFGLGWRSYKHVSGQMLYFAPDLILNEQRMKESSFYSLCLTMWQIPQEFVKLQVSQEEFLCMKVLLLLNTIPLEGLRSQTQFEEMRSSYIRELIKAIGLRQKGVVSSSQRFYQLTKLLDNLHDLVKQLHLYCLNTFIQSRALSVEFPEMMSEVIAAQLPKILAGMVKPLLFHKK

The target is the same in assay [3]. Description: qHTS assay to identify small molecule antagonists of the progesterone receptor (PR) signaling pathway (AID 1346795; active = well fitted inhibition curve with a large enough effect in the signal ratio in the repeat runs, not every such curve was filed as active; the % refers to the signal ratio; also: potency is read from the fitted curve at half-maximal effect). The procedure, abridged:
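In HEK293T cells bearing the PR-UAS-bla reporter, compound effects on promegestone-driven (1 nM) beta-lactamase expression are assessed after 16 hr using a fluorescent FRET substrate incubated 2 hr at room temperature.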

A short description of assay [4]: qHTS assay to identify small molecule antagonists of the progesterone receptor (PR) signaling pathway - cell viability counter screen (AID 1346798). Also: series mostly up to about 92 µM; nearly all actives have a fitted effect of over 50% in size. The method in brief:
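Following a 4 hr attachment, PR-UAS-bla HEK293T cells in charcoal-stripped FBS medium were exposed to compounds with R5020 for 16 hr; CellTiter-Glo was added and luminescence read after 30 min at room temperature.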

A short description of assay [5]: qHTS assay to identify small molecule agonists of the progesterone receptor (PR) signaling pathway - cell viability counter screen (AID 1346799; calls by dose curve; also: nearly all actives have a fitted effect of over 45% in size). The method in brief: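 Here, 3,000 PR-UAS-bla HEK293T cells per well were treated with compounds for 16 hr after a 6 hr preincubation at 37C and 5% CO2; cell viability is the CellTiter-Glo luminescence signal.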
Assay [6] can be described thus: qHTS assay to identify small molecule antagonists of the TGF-beta/Smad signaling pathway - cell viability counter screen (AID 1346824). Also: nearly all actives have a fitted effect of over 50% in size. The procedure, abridged: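 Cytotoxicity counter-screen run in the same wells as the beta-lactamase Smad reporter read: CellTiter-Glo luminescence after 30 min at room temperature. HEK 293T SBE-bla cells had 5 hr compound exposure at 37 C with TGF-beta1 (0.25 ng/mL stock).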

The nature of assay [7]: Human pregnane X receptor (PXR) small molecule agonists, qHTS cell viability counter screen (AID 1346977). Also: nearly all actives have a fitted effect of over 50% in size. The method in brief:
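Tox21 qHTS format; PXR-Luc HepG2, 2,000/well, charcoal-stripped FBS 5%. Cpd exposure 24hr. Read: CellTiter-Fluor fluorescence, multiplexed with luciferase.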

Assay [8] can be described thus: Caspase-3/7 induction in CHO-K1 cells by small molecules, qHTS cell viability counter screen (AID 1346979). Also: nearly all actives have a fitted effect of over 35% in size. Also: potency is read from the fitted curve at half-maximal effect. The procedure, abridged: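 CellTiter-Fluor viability check, qHTS format: wild-type CHO-K1, 16hr compound treatment, 1hr reagent incubation, fluorescence read.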
The target of assay [9] is Nuclear receptor subfamily 1 group I member 2 (Homo sapiens) (UniProt O75469). Description: Human pregnane X receptor (PXR) small molecule agonists, qHTS assay (AID 1346982). Also: nearly all actives have a fitted effect of over 35% in size. Also: potency is read from the fitted curve at half-maximal effect. The method in brief: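 After plating in 5% charcoal-stripped FBS and a 5 hr rest, PXR-Luc HepG2 cells received compounds in DMSO. Following 24 hr at 37 C, ONE-Glo was added and light output read.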
Sequence of Nuclear receptor subfamily 1 group I member 2 (Homo sapiens) (O75469 whole entry, looked up): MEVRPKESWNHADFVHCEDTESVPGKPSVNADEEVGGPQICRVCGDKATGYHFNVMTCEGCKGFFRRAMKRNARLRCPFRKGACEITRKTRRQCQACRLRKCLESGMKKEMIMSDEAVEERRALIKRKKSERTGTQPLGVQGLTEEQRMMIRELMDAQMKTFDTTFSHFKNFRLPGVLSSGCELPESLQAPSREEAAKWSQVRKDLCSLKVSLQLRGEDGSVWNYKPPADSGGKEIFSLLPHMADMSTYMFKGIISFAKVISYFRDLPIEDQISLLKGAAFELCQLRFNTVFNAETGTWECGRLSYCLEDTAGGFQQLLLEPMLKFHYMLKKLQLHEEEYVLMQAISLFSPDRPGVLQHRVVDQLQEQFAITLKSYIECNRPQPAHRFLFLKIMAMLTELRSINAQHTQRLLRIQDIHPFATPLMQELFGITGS

Assay [10] is described as follows: qHTS assay to identify small molecule agonists of the TGF-beta/Smad signaling pathway - cell viability counter screen (AID 1346829). Also: top concentration of the series differs between compounds; nearly all actives have a fitted effect of over 45% in size. The procedure, abridged:
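Luminescence from CellTiter-Glo, read after a 30 min room-temperature incubation, gives cell viability of SBE-bla HEK 293T cells treated 5 hr with compounds at 37 C.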

A short description of assay [11]: qHTS assay to identify small molecule agonists of the TGF-beta/Smad signaling pathway (AID 1346859; active = well fitted activation curve with a large enough effect in the signal ratio in the repeat runs, not every such curve was filed as active; the % refers to the signal ratio; also: series mostly up to about 77 µM). The method in brief: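 Each well held 4,000 SBE-bla HEK 293T cells incubated overnight before compound addition; 5 hr later the cleavable FRET substrate went on for 2 hr at room temperature, and fluorescence was read at two emissions.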
Assay [12] concerns the target Thyrotropin-releasing hormone receptor (Homo sapiens) (UniProt P34981). Description: qHTS assay to identify small molecule antagonists of the thyrotropin-releasing hormone receptor (TRHR) signaling pathway (AID 1346877; active = well fitted inhibition curve with a large enough effect in the repeat runs, not every such curve was filed as active; also: series mostly up to about 51 µM). The procedure, abridged: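 Human TRHR in HEK293 cells; inhibition of the intracellular calcium rise triggered by 1 nM TRH was followed by fluorescence over 3 min. Compounds were run at 15 concentrations, three replicates each.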

Assay [13] shares this target. Description: qHTS assay to identify small molecule agonists of the thyrotropin-releasing hormone receptor (TRHR) signaling pathway (AID 1346891; calls by dose curve; also: series mostly up to about 58 µM). The method in brief: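 Screening of agonists relied on calcium signalling in HEK293 cells expressing human TRHR: dye loading 2 h at 37 °C preceded compound addition and a 3-min fluorescence time course.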
Assay [14] can be described thus: Caspase-3/7 induction in CHO-K1 cells by small molecules, qHTS assay (AID 1346980). Also: nearly all actives have a fitted effect of over 15% in size. The method in brief:
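Luminescent Caspase-Glo 3/7 read (30min, room temperature) quantified apoptosis induction. Cells were wild-type CHO-K1, treated with compound for 17hr at 37 C and 5% CO2.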

Assay [15] in a line: Caspase-3/7 induction in HepG2 cells by small molecules, qHTS cell viability counter screen (AID 1346981). Also: series mostly up to about 92 µM; nearly all actives have a fitted effect of over 30% in size. The procedure, abridged: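 The parent HepG2 line is plated at 2,000 cells per well and rested 5 hr before compound pinning from DMSO stocks. Following a 16-hr treatment at 37 C, a fluorogenic live-cell substrate (CellTiter-Fluor) reports viability after 1 hr.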
For assay [16], the target named is Cytochrome P450 2D6 (Homo sapiens) (UniProt P10635). In words: Cytochrome P450 Family 2 Subfamily D Member 6 (CYP2D6) small molecule antagonists: luciferase reporter qHTS assay (AID 1671196). Also: nearly all actives have a fitted effect of over 50% in size. Also: potency is read from the fitted curve at half-maximal effect. The procedure, abridged: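 Quantitative HTS of Tox21 chemicals against CYP2D6 using a luminescent proluciferin substrate. After NADPH addition, 1 h room-temperature reaction; luminescence recorded 20 min post detection reagent.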
Sequence of Cytochrome P450 2D6 (Homo sapiens) (P10635 whole entry, looked up): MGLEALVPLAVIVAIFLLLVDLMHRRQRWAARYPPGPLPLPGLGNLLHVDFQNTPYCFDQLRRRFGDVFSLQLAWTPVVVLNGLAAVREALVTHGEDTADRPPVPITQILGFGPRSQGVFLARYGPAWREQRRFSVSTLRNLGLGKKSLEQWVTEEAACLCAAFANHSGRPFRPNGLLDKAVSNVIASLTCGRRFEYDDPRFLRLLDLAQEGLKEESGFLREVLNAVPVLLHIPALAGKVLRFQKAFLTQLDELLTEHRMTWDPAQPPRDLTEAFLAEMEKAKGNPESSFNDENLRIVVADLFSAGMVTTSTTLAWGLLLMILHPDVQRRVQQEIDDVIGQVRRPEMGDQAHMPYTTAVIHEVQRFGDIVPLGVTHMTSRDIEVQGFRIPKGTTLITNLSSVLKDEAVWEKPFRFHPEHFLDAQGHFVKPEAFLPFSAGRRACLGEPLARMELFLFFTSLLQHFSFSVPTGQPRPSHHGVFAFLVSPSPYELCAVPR
In general terms: A reporter such as luciferase makes a cellular process visible.

The nature of assay [17]: Caspase-3/7 induction in HepG2 cells by small molecules, qHTS assay (AID 1346978). Also: nearly all actives have a fitted effect of over 15% in size. The method in brief: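 Caspase-3/7 induction was measured by Caspase-Glo 3/7 luminescence (30 min, room temperature) after a 17 hr compound exposure of wild-type HepG2 cells seeded at 2,000 per well and pre-incubated 5 hr.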
Assay [18] concerns the target Nuclear receptor subfamily 1 group I member 2 (Rattus norvegicus) (UniProt Q9R1A7). Description: Rat pregnane X receptor (rPXR) activation by small molecules, qHTS assay (AID 1346983). Also: nearly all actives have a fitted effect of over 20% in size. Particulars: rPXR luciferase reporter cells, One-Glo luminescence, 24 h; stronger effect = higher value. The method in brief: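 Luminescent readout (One-Glo luciferase, 30 min room temperature) followed 24 hr compound treatment at 37 C of rPXR cells plated 2,000 per well and preincubated 5hr; qHTS format with compounds delivered in DMSO.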

Assay [19] deals with Nuclear receptor subfamily 1 group I member 2 (Homo sapiens) (UniProt O75469). In words: CYP3A4 induction through human pregnane X receptor (PXR) by small molecules, qHTS assay (AID 1346984). Also: nearly all actives have a fitted effect of over 40% in size. The procedure, abridged:
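Human PXR activation is tracked via CYP3A4 promoter-luciferase in DPX-2 (HepG2) cells. Compounds treat cells for 24hr at 37C, and luminescence is read after One-Glo.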

The target is the same in assay [20]. In words: Human pregnane X receptor (PXR) activation by small molecules, qHTS assay (AID 1346985). Also: nearly all actives have a fitted effect of over 40% in size. The method in brief: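 DPX-2 cells (HepG2 co-transfected with a PXR response element and a CYP3A4-promoter luciferase construct) were seeded at 2,000 per well, rested 5 hr at 37C, then exposed to DMSO-dissolved compounds for 24 hr. Activation was read as luciferase luminescence.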

Records with an inconclusive call do not appear. A structure can be active in one record and inactive in another. The source made the active and inactive calls. Unless noted, calls follow the shape of the dose curve; as a rule, active = well fitted curve in the direction sought with a large enough effect in the repeat runs; inconclusive = weak or mixed curves; inactive = no such curve, though single readings can be large; an effect the other way counts as inactive or inconclusive.
% is scaled to controls: 0 for no effect and ±100 for the full control effect.

Sequence of Thyrotropin-releasing hormone receptor (Homo sapiens) (P34981 whole entry, looked up): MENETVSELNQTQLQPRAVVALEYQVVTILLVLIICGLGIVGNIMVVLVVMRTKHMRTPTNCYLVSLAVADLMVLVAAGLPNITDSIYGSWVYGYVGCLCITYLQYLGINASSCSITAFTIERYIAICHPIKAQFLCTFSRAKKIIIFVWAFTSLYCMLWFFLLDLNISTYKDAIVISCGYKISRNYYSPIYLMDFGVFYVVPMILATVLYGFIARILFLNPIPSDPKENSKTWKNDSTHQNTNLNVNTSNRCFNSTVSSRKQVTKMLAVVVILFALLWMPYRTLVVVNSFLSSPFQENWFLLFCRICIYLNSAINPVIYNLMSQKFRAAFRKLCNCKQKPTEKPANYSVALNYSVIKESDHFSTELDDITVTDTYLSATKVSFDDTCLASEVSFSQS
Sequence of Nuclear receptor subfamily 1 group I member 2 (Rattus norvegicus) (Q9R1A7 whole entry, looked up): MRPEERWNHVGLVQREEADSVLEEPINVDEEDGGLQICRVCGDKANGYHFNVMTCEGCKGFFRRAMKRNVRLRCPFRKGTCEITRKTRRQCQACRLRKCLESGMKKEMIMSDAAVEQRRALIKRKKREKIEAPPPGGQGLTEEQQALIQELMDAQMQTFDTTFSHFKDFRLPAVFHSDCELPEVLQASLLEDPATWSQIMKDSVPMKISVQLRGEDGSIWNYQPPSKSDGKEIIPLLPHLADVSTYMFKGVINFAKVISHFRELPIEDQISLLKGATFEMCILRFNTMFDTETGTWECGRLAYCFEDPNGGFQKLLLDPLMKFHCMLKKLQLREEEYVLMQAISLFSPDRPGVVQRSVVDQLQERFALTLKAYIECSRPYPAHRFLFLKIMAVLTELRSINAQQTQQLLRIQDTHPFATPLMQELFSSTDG

As for `CC(C)(C)c1ccc(C(O)CCCN2CCC(C(O)(c3ccccc3)c3ccccc3)CC2)cc1` (stereo not given), the Potency result in assay [1], in assay [2], in [3], in assay [4], in assay [5] and in assay [6] was “inactive” throughout. The Potency result in [7] and in assay [9] was “inactive” throughout. In assay [8], the Potency was 11.9 µM (active).

With `COc1cc(/C=C/c2ccccc2)oc(=O)c1`, the Potency entry in [1], in [2], in [3], in [4], in assay [5] and in assay [6] was “inactive” throughout. Besides, the Potency entry in assay [10], in assay [11], in assay [12], in assay [7], in [8] and in [14] was “inactive” each time. In addition, the Potency result in assay [15] and in assay [16] was “inactive” in each case. The outcome in [13] was inactive. Further, the Potency in assay [9] was 7.96 µM (active).

As for `CCCCCC(C)OC(=O)COc1ccc(Cl)c2cccnc12` (stereo not given), the Potency result in [1], in assay [2], in assay [4], in assay [5], in [6] and in assay [10] was “inactive” throughout. Also, the Potency entry in [11], in assay [12], in assay [7], in assay [17], in assay [14] and in [15] was “inactive” each time. Moreover, the Potency entry in assay [16] is “inactive”. Besides, the results for the Potency in [3] and in assay [9] were 54.5 µM (active) and 24.3 µM (active), respectively. For the same molecule, the molecule was called inactive in assay [13].

Turning to `O=C(O)CCN(C1(C(=O)NO)CCCC1)S(=O)(=O)c1ccc(Oc2ccc(F)cc2)cc1`, the Potency result in [1], in [2], in assay [3], in [4], in [5] and in [10] was “inactive” in each case. Moreover, the Potency result in assay [11], in assay [12], in assay [7], in [17], in assay [8] and in assay [14] was “inactive” in each case. The Potency result in assay [15], in assay [9] and in assay [16] was “inactive” each time. In addition, the molecule was classed as inactive in assay [13].

Turning to `CC(N=C(NC#N)Nc1ccncc1)C(C)(C)C` (stereo not given), the Potency result in assay [1], in [2], in [3], in [5], in [6] and in assay [10] was “inactive” in each case. Besides, the Potency result in [11], in [12], in [7], in [17], in [8] and in [14] was “inactive” in each case. In addition, the Potency result in assay [15] is “inactive”. Moreover, the call in assay [13] was inactive. Further, in assay [18], the max activation was -8.82% (inactive).

In the case of `Cc1c(C)c2c(c(C)c1OC(=O)c1cccnc1)CC[C@@](C)(CCC[C@H](C)CCC[C@H](C)CCCC(C)C)O2`, the Potency result in assay [1], in assay [2], in assay [3], in assay [4], in assay [5] and in assay [10] was “inactive” in each case. The Potency entry in assay [11], in assay [7], in assay [17], in [8], in [14] and in [9] was “inactive” each time. Besides, the Potency result in [19], in [20] and in assay [16] was “inactive” throughout. In addition, the max activation in assay [18] is 0.296% (inactive).

On to `C=Cc1cccc(C)c1`, for which the Potency entry in [1], in [2], in [3], in assay [4], in assay [5] and in assay [10] was “inactive” throughout. Besides, the Potency entry in [11], in assay [7], in assay [17], in assay [14], in assay [15] and in [9] was “inactive” in each case. Also, the Potency in assay [8] is 60.5 µM (active) and inactive; in assay [16], 39.5 µM (active) and inactive.

Regarding `CCCc1ccc(OCC(=O)N2CCN(C(=O)COc3ccc(CCC)cc3OC)CC2)c(OC)c1`, the Potency result in [1], in assay [2], in assay [3], in assay [4], in assay [10] and in [11] was “inactive” each time. Moreover, the Potency result in [12], in assay [7], in assay [8], in assay [14] and in [16] was “inactive” in each case. Further, in [13], the result was inactive. The Potency in assay [9] is 4.22 µM (active).
